Bioassay records (PubChem)
Ins promoter up: MIN6 insulin promoter up-regulation; MIN6 insulin promoter-GFP reporter, high-content imaging; active compounds read high; z-score at 5 µM; 190,000 tested, 0.3% active;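 active = z-score above 3 at 5 µM with at least 500 cells counted in the well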
Insulin prom inh: TRM-6 insulin promoter activity inhibition; TRM-6 cells (human fetal islet line), insulin promoter-eGFP reporter, imaging; reporter expression induced with tamoxifen; AID 1273; inhibition, % at 2 µM; 130,000 tested, 0.9% active;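 active = inhibition above the mean plus 3 SD, with well images judged a real hit on visual review, cut at about 60% in these data, passing the limit was not always enough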
WT yeast gro inh: growth inhibition of WT yeast, mitochondrial fusion screen. mitochondrial fusion phenotypic screen, WT strain. inhibition, % at 10 µM. 190,000 tested, 2.1% active. AID 1362; in the data active = inhibition above about 58%; tested in S. cerevisiae
L major viab: Leishmania major promastigote growth inhibition. Leishmania major promastigotes, resazurin fluorescence viability. inhibition, % at 10 µM. 200,000 tested, 9% active; in the data active = inhibition above about 50%;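 also: promastigotes grown with compound for 44 hours at 28 °C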
Autophagy HCS: modulators of autophagy. 190,000 tested, 0.98% active. MEF GFP-LC3 puncta imaging; test concentration mostly 10 µM. calls only at 10 µM (by protocol);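 active = percentage of spot-positive cells more than 3 SD above its plate mean, without a fluorescence outlier flag or 80% toxicity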;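 also: spot-positive cell cutoff set from DMSO-treated cells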
* marks the source's active call; other numbers are inactive results; i = inactive; ? = inconclusive; . = no result shown; + = active, no number. Rows were chosen to be rich in hits. Some 11% of all compounds tested hit in one or more screens of this group.

SMILES	Ins promoter up	Insulin prom inh	WT yeast gro inh	L major viab	Autophagy HCS
CC1(C)C2CCC1(C)C(OCC[N+](C)(C)CC(=O)OC1CCCCC1)C2 (stereo not drawn)	-2.4	23	26	100*	i
CC(=O)N1CCc2cc(S(=O)(=O)NC(CC(C)C)C(=O)N3CCc4ccccc4C3)ccc21 (stereo not drawn)	-0.53	.	-14	73*	i
O=C(O)CCc1ccccc1OC(=O)c1ccccc1	0.37	.	.	.	.
COc1ccc(NC(C)=O)cc1S(=O)(=O)N1CCN(C/C=C/c2ccccc2)CC1	-0.83	.	0	7	i
C=CCOc1cccc(NC(=O)c2ccccc2SC)c1	.	-70	1	9	i
CC(Oc1ccc(Cl)cc1)C(=O)NNC(=S)NC(=O)c1ccco1 (stereo not drawn)	-0.5	46	85	9	i
Cc1ccc(NC(=O)c2sc3nc(CCl)[nH]c(=O)c3c2C)c(C)c1	-0.25	25	-12	89*	i
Cc1cccc2cc(C(c3nnnn3Cc3ccccc3)N3CCCc4ccccc43)c(=O)[nH]c12 (stereo not drawn)	.	30	-4	5	+
O=C(CSc1nnc(-c2cccs2)o1)N1CCc2ccccc21	0.13	36	-8	2	i
O=C(NCCNC1CCC(c2ccccc2)CC1)c1cccs1 (stereo not drawn)	.	-28	7	94*	i
O=C(NCC(c1cccnc1)N1CCOCC1)c1ccc2c(c1)OCO2 (stereo not drawn)	.	4	-14	3	i
Cc1cccc2c1[nH]c1nc(N/N=C\c3ccco3)nnc12	0.01	-11	0	61*	i
CC/C(=C(/CC)c1ccc(O)cc1)c1ccc(O)cc1	-0.42	.	76*	19	i
CC(=O)N1CCCc2cc(S(=O)(=O)Nc3ccc(C)cc3C)ccc21	-0.22	-50	2	-2	i
O=C(CN(c1cccc(C(F)(F)F)c1)S(=O)(=O)c1ccc(Cl)c([N+](=O)[O-])c1)NCc1ccccc1Cl	?	-11	-10	100*	i
CN1CCN(CC(O)COc2ccc(C34CC5CC(CC(C5)C3)C4)cc2)CC1 (stereo not drawn)	-1.7	.	97*	100*	i
COc1ccc(C(C(=O)NC2CCCCC2)N(C(=O)Cc2c[nH]c3ccccc23)c2ccccc2C)cc1OC (stereo not drawn)	0.45	0	-19	95*	i
CCN(CC)c1ccc(/C=N/NC(=O)c2ccco2)c(O)c1	-2.8	.	.	.	.
CC(C)CCNC(=O)c1csc2c1CCCCC2	-0.55	-11	13	13	i
O=C(CN1CCC(n2nnc3cc(C(F)(F)F)ccc32)CC1)N1CCc2ccccc21	-0.5	.	1	56*	i
CC1CC(NC(=O)CC#N)CC(C)(C)C1 (stereo not drawn)	0.29	.	.	.	.
COc1cccc(OC)c1C(=O)NC(C)C12CC3CC(CC(C3)C1)C2 (stereo not drawn)	.	13	62*	35	i
O=[N+]([O-])c1nn(-c2ccc(Cl)cc2)n(O)c1=NCc1cccnc1	-0.05	7	6	96*	i
CCc1ccc(Nc2nnc(SCC(=O)N(C)CC(=O)Nc3ccccc3CC)s2)cc1	0.15	27	-18	73*	i
COP(=O)(OC)C(Nc1ccc(C)cc1)c1ccc([N+](=O)[O-])cc1 (stereo not drawn)	0.19	-19	18	4	i
SMILES	Ins promoter up	Insulin prom inh	WT yeast gro inh	L major viab	Autophagy HCS
Cc1ccc(CNS(=O)(=O)c2ccc3c(c2)n(C)c(=O)c(=O)n3C)cc1	0.35	-22	-4	99*	i
C=CCC(=O)OCC(=O)Nc1ccc(Oc2ccccc2)cc1	-0.2	.	-6	97*	i
CN(Cc1ccccc1)C(=O)CCC(=O)N(C)Cc1ccccc1	0.51	-36	-7	-5	i
CCC(=O)NC(=S)NNC(=O)c1ccc([N+](=O)[O-])cc1	1.2	38	-11	97*	i
O=C(NCc1ccc2c(c1)OCO2)c1ccc(-c2ccc(Cl)cc2)o1	0.37	19	69*	-6	i
COc1ccc(/C=C/C(=O)Nc2cccc(F)c2)cc1S(=O)(=O)N1CCOCC1	-0.49	-50	2	50*	i
Nc1c(C(=O)O)ccc2c1C(=O)c1ccccc1C2=O	0.11	.	23	-4	i
CC(=O)c1c(C(C)=O)c(C)n(-c2ccc(C)c(NC(=O)c3ccccc3Cl)c2)c1C	0	13	-11	53*	i
CC1(CCc2ccccc2)NC(=S)N(c2ccc(Cl)cc2)N1 (stereo not drawn)	-0.08	?	59*	-10	i
C/C(=N\NC(=O)CCc1ccc(S(=O)(=O)N2CCOCC2)cc1)c1ccc(Br)cc1	0.17	.	-4	5	i
COC(=O)c1cnn(-c2ccc(F)cc2F)c1/C=N/NC(N)=S	-0.65	.	.	.	.
CC(=O)c1cccc(NC(=O)N2CCCC2C(=O)Nc2ccc3c(c2)OCO3)c1 (stereo not drawn)	-0.17	.	-7	-4	i
CC1CN(S(=O)(=O)c2cccc(C(=O)Nc3ccc4c(c3)CCC4)c2)CC(C)O1 (stereo not drawn)	-0.27	2	22	85*	i
O=C(CCNC(=O)c1ccco1)Nc1ccccc1N1CCOCC1	.	9	2	-6	i
COc1ccc(N(C)S(=O)(=O)c2cccc(C(=O)Nc3ccc4c(c3)OCCO4)c2)cc1	-1.2	-7	23	5	i
COC(=O)N/N=C/c1cn(Cc2ccccc2Cl)c2ccccc12	-0.24	19	-25	75*	i
Cc1ccc(NC(=O)CN(C)C(=O)Cn2ncc(Cl)c(Cl)c2=O)cc1	?	-212	-8	73*	i
CC(C)(C)N=C1NN=C(c2ccc(Cl)cc2)CS1	-0.13	.	.	.	.
CCC1CCCCN1S(=O)(=O)c1ccccc1[N+](=O)[O-] (stereo not drawn)	0.3	-11	-13	17	i
O=C(CSCc1ccccc1)Nc1ccccc1C(=O)Nc1ccc(C(=O)O)cc1	0.15	.	.	.	.
C=CCn1c(SCc2nc3ccccc3nc2C)nnc1-c1ccoc1C	.	21	3	6	i
O=C(/C=C/c1cccc(Oc2ccccc2)c1)N1CCOCC1	0.52	.	-8	-3	i
CC1CC(C)CN(C2CCN(Cc3cccnc3)CC2)C1 (stereo not drawn)	-0.46	-21	63*	-4	i
CCc1cc2c(=O)c(-c3cnn(-c4ccccc4)c3)c(C)oc2cc1OCC(=O)Nc1ccc(F)c(F)c1	0.39	0	18	53*	i
Cc1cc(C)n(-c2ccc(C(=O)N3CC(C)OC(C)C3)cc2)n1 (stereo not drawn)	0.83	-5	-9	-5	i
C=CCNCCOc1ccc(C(C)(C)c2ccccc2)cc1	-0.19	0	11	98*	i
OC(COc1ccc(OCc2ccccc2)cc1)CN1CCOCC1 (stereo not drawn)	0.05	-90	-3	97*	i
CC(=O)/C(=C\Nc1ccc(OCc2ccccc2)cc1)c1ccccc1	0.44	40	33	0	i
COc1cc(C(=O)NNC(=S)Nc2ccc(S(N)(=O)=O)cc2)cc(OC)c1OC	0.67	.	14	-8	i
O=C1c2cccc3c(N4CCCCC4)ccc(c23)C(=O)N1c1ccc(O)cc1	6.1*	.	42	39	+
